Laboratory results published in PubChem BioAssay (NCATS).
Results filed as inconclusive are left out. A number with no mark means an inactive call. The source made the active and inactive calls. Calls come from the whole dose curve; as a rule, active = well fitted cell-killing curve with a large enough effect; inconclusive = small, poorly fitted or top-dose-only effect, or effect the other way; inactive = no such curve, though single readings can be large or run the other way.

assay: Quantitative High-Throughput drug screen in 47 multiple myeloma cell lines against the NCATS MIPE library collection: KMS34_JCRB cell viability assay (AID 1918985); conditions: KMS34 myeloma viability, CellTiter-Glo ATP luminescence, 48 h; series mostly up to 45.8 µM; viability, percent of control: at the top concentration; note: nearly all actives have a fitted effect of over 40% in size
In short: (§1)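 500 cells/well per myeloma line exposed to pinned MIPE 4.0 compounds for 48 h at 37 °C, 5% CO2. Viability read as ATP by CellTiter-Glo luminescence, normalised to DMSO-only (100%) and media-only (0%) wells.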
Potency is the fitted concentration of half-maximal effect.

SMILES	viability, percent of control	Potency
O=c1c2ccccc2nc2n1CCc1c-2[nH]c2ccccc12	90%	–
CC=CC1=C(C(=O)O)N2C(=O)[C@H](NC(=O)[C@H](N)c3ccc(O)cc3)[C@@H]2SC1	101%	–
Cc1cnc(-c2cnc(NCCNc3ccc(C#N)cn3)nc2-c2ccc(Cl)cc2Cl)[nH]1	–	5.9 µM (active)

assay: Quantitative High-Throughput drug screen in 47 multiple myeloma cell lines against the NCATS MIPE library collection: OCIMY7_PLB cell viability assay (AID 1918987); conditions: OCI-MY7 myeloma viability, CellTiter-Glo ATP, 48 h; series mostly up to 45.8 µM; viability (% of DMSO): at the top concentration; note: nearly all actives have a fitted effect of over 65% in size
In short: as §1

SMILES	viability (% of DMSO)	Potency
COc1ccc(-n2nc(C(N)=O)c3c2C(=O)N(c2ccc(N4CCCCC4=O)cc2)CC3)cc1	180%	–
CNc1nccc(-c2cccnc2Oc2cc(C(=O)Nc3cccc(C(F)(F)F)c3)ccc2C)n1	–	1.66 µM (active)
CCCCN1CCC(CNC(=O)c2c3n(c4ccccc24)CCCO3)CC1	–	3.72 µM (active)
COC(=O)C[C@](O)(CCCC(C)(C)O)C(=O)O[C@@H]1C(OC)=C[C@]23CCCN2CCc2cc4c(cc2[C@H]13)OCO4	127%	–
CS(=O)(=O)c1ccc(-c2cnc(N)c(C(=O)Nc3ccccc3)n2)cc1	–	1.66 µM (active)
Nc1cccc(-c2cc3c(Oc4cccc(O)c4)ncnc3[nH]2)c1	–	2.64 µM (active)
NC(=O)c1c(OCc2c(F)cc(Br)cc2F)nsc1NC(=O)NCCCCN1CCCC1	–	8.33 µM (active)
CCN(CC)CCCCNc1ncc2cc(-c3cc(OC)cc(OC)c3)c(NC(=O)NC(C)(C)C)nc2n1	–	18.7 µM (active)
CCc1cc2c(cc1N1CCC(N3CCOCC3)CC1)C(C)(C)c1[nH]c3cc(C#N)ccc3c1C2=O	–	1.48 µM (active)
CNC(=O)CN1CCC(Oc2cc3c(Nc4cccc(Cl)c4F)ncnc3cc2OC)CC1	–	0.0833 µM (active)
Nc1ccn([C@@H]2O[C@H](CO)[C@H](O)C2(F)F)c(=O)n1	–	0.001 µM (active)
NCC(=O)Nc1ccc(-n2nc(C(F)(F)F)cc2-c2ccc3c(ccc4ccccc43)c2)cc1	–	16.6 µM (active)
Cc1c(Cn2c(C)nc3c(C(=O)O)cc(N4CCOCC4)cc32)cccc1C(F)(F)F	–	0.264 µM (active)
Cc1cc(Nc2cc(CN3CCOCC3)c3nc(C)c(Cc4ccc(Cl)cc4F)n3n2)n[nH]1	–	2.64 µM (active)
Cc1c(NC(=O)OC[C@@H]2COCCN2)cn2ncnc(Nc3ccc4c(cnn4Cc4cccc(F)c4)c3)c12	–	0.59 µM (active)
O=c1c2ccccc2nc2n1CCc1c-2[nH]c2ccccc12	–	18.7 µM (active)
CC=CC1=C(C(=O)O)N2C(=O)[C@H](NC(=O)[C@H](N)c3ccc(O)cc3)[C@@H]2SC1	–	26.4 µM (active)
Cc1cnc(-c2cnc(NCCNc3ccc(C#N)cn3)nc2-c2ccc(Cl)cc2Cl)[nH]1	–	4.18 µM (active)
